Assay [1] has as its target Cytochrome P450 3A4 (Homo sapiens) (UniProt P08684). As to the kind of experiment: qHTS Assay for Inhibitors and Substrates of Cytochrome P450 3A4 (AID 884). Also: nearly all actives have a fitted effect of over 50% in size. Also: potency is read from the fitted curve at half-maximal effect. As to activity change, negative = inhibition: % is scaled to controls: 0 for no effect and ±100 for the full control effect. As to conditions: recombinant CYP3A4, Luciferin-PPXE luminescence; series mostly up to 57.1 µM. Put shortly: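 20 nM human CYP3A4 with 25 uM Luciferin-PPXE (at KM) in 200 mM KPO4, preincubated 10 min with compound; NADPH regeneration started a 60 min RT reaction. Luciferin detected by luminescence, normalized to 57 uM ketoconazole as full inhibition.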
(In general: qHTS replaces the single test concentration by a dilution series.)

A short description of assay [2]: Confirmation and Secondary Assay for Modulators of Hemoglobin Beta Chain Splicing at IVS2 654 locus (AID 910).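 Also: HeLa cells stably carrying EGFP split by mutant beta-globin IVS2-654 intron; % of control where 0% means no effect.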 The following applies: HeLa EGFP-654 splicing reporter, GFP fluorescence, 48 h; series mostly up to 46.1 µM. In outline:
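HeLa cells stably expressing EGFP interrupted by β-globin IVS2-654 intron, seeded overnight in Opti-MEM/2% FCS, then treated 2 days at 37 °C. Restored splicing read as total peak GFP intensity per well by laser scanning cytometry (488 nm excitation, 500–520 nm emission); 500 nM antisense PNA as control.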

Assay [3] is described as follows: Confirmation and Secondary Assay for Modulators of Hemoglobin Beta Chain Splicing at IVS2 705 locus (AID 930).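 Also: HeLa cells stably expressing the EGFP-705 splicing reporter; GFP fluorescence per well restored by corrected splicing of the IVS2-705 intron in EGFP; % of control where 0% means no effect.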 The following applies: HeLa EGFP-705 splicing reporter, GFP fluorescence, 48 h; series mostly up to 46.1 µM. Put shortly:
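Per-well GFP, captured at 1 x 8 µm resolution with 488 nm excitation, served as the read-out for HeLa EGFP-705 cells incubated 2 days with test compound versus DMSO.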

Assay [4] is described as follows: qHTS Assay for Lipid Storage Modulators (AID 1519; calls by dose curve; as to activity change, negative = inhibition: % is scaled to controls: 0 for no effect and ±100 for the full control effect). As to conditions: Drosophila S3 cells, BODIPY lipid droplet/cell ratio, laser cytometry, cells loaded with oleic acid; for activity change, negative = inhibition: at 57.5 µM (top of the series). Put shortly: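 Cells seeded at 5,000 per well were treated with compounds over a concentration series and loaded with oleic acid (400 uM, as added). Lipid droplet fluorescence (488 nm excitation, 500-530 nm channel) was read by laser-scanning cytometry and normalized to 20 uM Triacsin C.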

Assay [5] concerns the target Ubiquitin carboxyl-terminal hydrolase 1 (Homo sapiens) (UniProt O94782). As to the kind of experiment: Inhibitors of USP1/UAF1: Pilot qHTS (AID 504865).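 Also: rhodamine fluorescence freed from ubiquitin-rhodamine substrate followed over time; top concentration of the series differs between compounds; % is scaled to controls: 0 for no effect and ±100 for the full control effect; nearly all actives have a fitted effect of over 35% in size.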 The following applies: purified USP1/UAF1, Ub-rhodamine cleavage fluorescence; series mostly up to 114 µM. In outline: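 USP1/UAF1 complex (1nM) preincubated with compound 15 min at room temperature, then Ub-Rho substrate (150nM final) added. Fluorescence read kinetically at 480/540 nm, 6 reads every 60 seconds. Buffer: 50mM HEPES pH 7.8, 0.5mM EDTA, 0.1 mg/ml BSA, 1mM TCEP, 0.01% Tween-20.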

Assay [6] deals with Peroxisome proliferator-activated receptor alpha (Homo sapiens) (UniProt Q07869). Put plainly: qHTS assay for small molecule agonists of the peroxisome proliferator-activated receptor alpha (PPARalpha) signaling pathway (AID 651778). Also: % of control where 0% means no effect. The following applies: PathHunter PPARalpha complementation, chemiluminescence, 6 h; stronger effect = higher value. In outline: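 Enzyme-fragment complementation assay in which ligand-bound PPARalpha translocates and forms an active enzyme that generates chemiluminescence. Cells were plated overnight, exposed to compound for 6 hr at 37 C, and then given detection reagent for 60 min at room temperature.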
Sequence of Peroxisome proliferator-activated receptor alpha (Homo sapiens) (Q07869 whole entry, looked up, the tested form may be a part): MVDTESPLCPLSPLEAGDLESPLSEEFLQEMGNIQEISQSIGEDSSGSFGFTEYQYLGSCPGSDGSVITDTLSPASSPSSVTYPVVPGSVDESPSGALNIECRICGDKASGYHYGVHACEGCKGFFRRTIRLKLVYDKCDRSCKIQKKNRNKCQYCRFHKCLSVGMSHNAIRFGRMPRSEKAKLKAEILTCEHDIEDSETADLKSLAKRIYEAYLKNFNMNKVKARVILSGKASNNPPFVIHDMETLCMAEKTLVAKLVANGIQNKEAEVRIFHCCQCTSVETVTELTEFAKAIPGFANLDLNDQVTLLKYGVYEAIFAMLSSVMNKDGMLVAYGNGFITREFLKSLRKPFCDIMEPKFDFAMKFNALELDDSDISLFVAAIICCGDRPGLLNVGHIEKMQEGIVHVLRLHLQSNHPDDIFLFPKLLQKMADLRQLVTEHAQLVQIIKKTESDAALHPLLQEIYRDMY

The nature of assay [7]: qHTS assay for cell viability of HEK293 cells (AID 743288). Also: % is scaled to controls: 0 for no effect and ±100 for the full control effect; nearly all actives have a fitted effect of over 50% in size. The following applies: ATP luminescence (CellTiter-Glo), 18 h; max response: stronger effect = lower value. Put shortly: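 Parental HEK293 cells were seeded at 2,000 cells/well, rested at least 5 h at 37 C, then exposed to compounds in DMSO for 18 h at 37 C. Viability was read as ATP-dependent luciferase luminescence after 30 min at room temperature.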

The target in assay [8] is Cytochrome P450 3A4 (Homo sapiens) (UniProt P08684). As to the kind of experiment: qHTS Assay for Activators of Cytochrome P450 3A4 (AID 885). Also: nearly all actives have a fitted effect of over 65% in size. As to conditions: recombinant CYP3A4, Luciferin-PPXE luminescence, 60 min; series mostly up to 57.1 µM. Put shortly:
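Quantitative HTS format: compounds preincubated with 20nM human CYP3A4 and Luciferin-PPXE substrate at KM, reaction started by NADPH regeneration, stopped after 60 min, luciferase luminescence read 20 min later.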

Where [9] appears, read: measured here: cell count channel max response.
Where [10] appears, read: measured here: lipid channel max response.

Results filed as inconclusive are left out. Activity calls are given as the source filed them. Unless noted, calls follow the shape of the dose curve; as a rule, active = well fitted curve in the direction sought with a large enough effect; inconclusive = small, poorly fitted or top-dose-only effect, or another doubt; inactive = no such curve, though single readings can be large; an effect the other way counts as inactive or inconclusive.

Sequence of Cytochrome P450 3A4 (Homo sapiens) (P08684 whole entry, looked up): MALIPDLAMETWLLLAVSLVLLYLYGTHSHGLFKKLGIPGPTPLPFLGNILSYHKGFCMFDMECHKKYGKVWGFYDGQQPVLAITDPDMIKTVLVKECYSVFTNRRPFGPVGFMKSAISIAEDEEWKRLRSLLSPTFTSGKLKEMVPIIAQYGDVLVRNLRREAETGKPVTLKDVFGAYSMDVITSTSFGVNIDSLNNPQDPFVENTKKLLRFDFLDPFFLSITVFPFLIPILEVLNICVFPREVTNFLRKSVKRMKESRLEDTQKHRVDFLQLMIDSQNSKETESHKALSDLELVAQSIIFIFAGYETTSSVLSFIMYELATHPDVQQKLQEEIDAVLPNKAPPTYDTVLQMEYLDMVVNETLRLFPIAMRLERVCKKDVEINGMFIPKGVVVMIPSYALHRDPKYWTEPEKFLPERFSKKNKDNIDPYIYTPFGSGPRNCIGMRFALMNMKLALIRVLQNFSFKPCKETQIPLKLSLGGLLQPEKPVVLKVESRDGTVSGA
Sequence of Ubiquitin carboxyl-terminal hydrolase 1 (Homo sapiens) (O94782 whole entry, looked up): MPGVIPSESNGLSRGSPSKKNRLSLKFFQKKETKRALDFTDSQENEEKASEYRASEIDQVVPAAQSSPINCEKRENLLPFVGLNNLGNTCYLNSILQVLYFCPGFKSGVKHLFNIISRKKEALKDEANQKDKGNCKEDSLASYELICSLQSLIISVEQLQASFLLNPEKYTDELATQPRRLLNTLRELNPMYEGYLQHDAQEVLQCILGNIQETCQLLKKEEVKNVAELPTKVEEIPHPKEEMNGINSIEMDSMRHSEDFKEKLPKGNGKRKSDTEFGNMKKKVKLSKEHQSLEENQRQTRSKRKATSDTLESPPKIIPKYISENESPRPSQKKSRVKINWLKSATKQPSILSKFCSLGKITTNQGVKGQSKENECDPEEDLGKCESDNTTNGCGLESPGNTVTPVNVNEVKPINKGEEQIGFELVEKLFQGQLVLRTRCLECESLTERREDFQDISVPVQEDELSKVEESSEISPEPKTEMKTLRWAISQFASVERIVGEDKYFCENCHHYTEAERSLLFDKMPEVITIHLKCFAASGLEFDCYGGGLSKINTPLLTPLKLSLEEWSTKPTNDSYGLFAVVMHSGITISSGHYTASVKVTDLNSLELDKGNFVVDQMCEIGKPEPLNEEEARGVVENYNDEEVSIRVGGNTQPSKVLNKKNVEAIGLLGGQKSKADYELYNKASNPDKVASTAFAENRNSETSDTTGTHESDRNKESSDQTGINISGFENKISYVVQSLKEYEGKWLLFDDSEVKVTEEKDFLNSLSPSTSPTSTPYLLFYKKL

As for `O=C(NC(=O)c1ccccc1Cl)Nc1ccc(OC(F)(F)F)cc1`, the Potency result in assay [1], in assay [2], in assay [3] and in assay [5] was “inactive” each time. For the same compound, the activity change, negative = inhibition in assay [4] is 8.39% (inactive). Moreover, the max response in assay [4] (setting [9]) amounted to 0.34%; in assay [4] (setting [10]), 9.8%.
Take `COc1ccc(/C=C/c2cc(O)cc(O)c2)cc1`: the Potency entry in assay [1], in assay [2], in assay [3] and in assay [5] was “inactive” in each case. Further, the activity change, negative = inhibition in assay [4] is 4.7% (inactive). In addition, the max response was determined as 1.7% in assay [4] (setting [9]) and 6.07% in assay [4] (setting [10]).
As for `CC(N)[C@H](O)c1ccccc1` (some centres not stated), the Potency result in assay [1], in assay [2], in assay [3] and in assay [5] was “inactive” in each case. In assay [4], the activity change, negative = inhibition was 2.72% (inactive). The max response in assay [4] (setting [9]) worked out at 12.8%; in assay [4] (setting [10]), 19.5%.
As for `CCCCSP(=O)(SCCCC)SCCCC`, the Potency result in assay [1], in assay [2], in assay [3] and in assay [5] was “inactive” each time. In addition, in assay [4], the activity change, negative = inhibition is 12.5% (inactive). For the same compound, the max response was 36.8% in assay [4] (setting [9]), 52% in assay [4] (setting [10]), 3.39% (inactive) in assay [6] and -3.57% (inactive) in assay [7].
`CC1C(=O)OC2C(O)C34C5OC(=O)[C@@]3(OC3OC(=O)[C@H](O)[C@]34C(C(C)(C)C)C5O)[C@]12O` (some centres not stated): the Potency result in assay [1], in assay [2], in assay [3] and in assay [5] was “inactive” each time. Moreover, the activity change, negative = inhibition in assay [4] is 0.291% (inactive). Further, the max response was 13.6% in assay [4] (setting [9]) and 14.3% in assay [4] (setting [10]).
In the case of `O=C(O)c1nn(Cc2ccc(Cl)c(Cl)c2)c2ccccc12`, the Potency entry in assay [1], in assay [2], in assay [3] and in assay [5] was “inactive” each time. For the same compound, in assay [4], the activity change, negative = inhibition was 4.27% (inactive). Also, the max response in assay [4] (setting [9]) turned out to be 10.4%; in assay [4] (setting [10]), 16.9%.
For `OCC1CCCN2CCCCC12` (configuration not stated), the Potency result in assay [1], in assay [2], in assay [3] and in assay [5] was “inactive” each time. Besides, in assay [4], the activity change, negative = inhibition was 1.09% (inactive). Moreover, the max response was -1.96% in assay [4] (setting [9]) and 1.94% in assay [4] (setting [10]).
On to `CN1C2CC3CC1C(O3)C2O` (configuration not stated), for which the Potency entry in assay [1], in assay [2], in assay [3] and in assay [5] was “inactive” each time. In assay [4], the activity change, negative = inhibition is 1.96% (inactive). The max response in assay [4] (setting [9]) was -4.71%; in assay [4] (setting [10]), -5.52%.
Take `O=C(O)COc1cc(Cl)c(Cl)cc1Cl`: the Potency result in assay [1], in assay [2], in assay [3] and in assay [5] was “inactive” throughout. The activity change, negative = inhibition in assay [4] is 1.28% (inactive). Also, the max response was 13.2% in assay [4] (setting [9]), 18.6% in assay [4] (setting [10]), -1.8% (inactive) in assay [6] and -0.339% (inactive) in assay [7].
On to `CC(C)OC(=O)Nc1cccc(Cl)c1`, for which the Potency entry in assay [1], in assay [3] and in assay [5] was “inactive” each time. Further, the activity change, negative = inhibition in assay [4] was 8.95% (inactive). Moreover, the max response in assay [4] (setting [9]) was 5.17%; in assay [4] (setting [10]) it was 15.8%; in assay [6] it was -1.91% (inactive); in assay [7], -6.02% (inactive).
Regarding `C=C1C2CCC3[C@@](CC[C@@H]4C(C(=O)O)CC(OC5OC(CO)C(OS(=O)(=O)O)C(OS(=O)(=O)O)C5OC(=O)CC(C)C)C[C@]34C)(C2)C1O` (some centres not stated), the Potency result in assay [1], in assay [2], in assay [3] and in assay [5] was “inactive” throughout. The activity change, negative = inhibition in assay [4] was 1.97% (inactive). Also, the results for the max response in assay [4] (setting [9]) and in assay [4] (setting [10]) were -12% and -7.92%, respectively.
With `CCC(=O)Nc1ccc(Cl)c(Cl)c1`, in assay [1], the Potency is 15.8 µM (active). For the same compound, the Potency entry in assay [8], in assay [2], in assay [3] and in assay [5] was “inactive” each time. In assay [4], the activity change, negative = inhibition was 7.8% (inactive). Also, the max response was 9.78% in assay [4] (setting [9]), 21.3% in assay [4] (setting [10]), -0.456% (inactive) in assay [6] and 1.17% (inactive) in assay [7].
For the compound `CNC1[C@@H](O)C(OC2C(N)C[C@H](N)[C@@H](O[C@@H]3OC(C(C)O)C(O)C(O)C3N)C2O)OC[C@]1(C)O` (some centres not stated), in assay [1], the Potency is 20 µM (active). In addition, the Potency entry in assay [8], in assay [2], in assay [3] and in assay [5] was “inactive” throughout. For the same compound, in assay [4], the activity change, negative = inhibition is 8.52% (inactive). The max response in assay [4] (setting [9]) stood at 15%; in assay [4] (setting [10]), 24.5%.
With `CC(=O)C1CCC2C3CCC4CC(O)CCC4(C)C3CC(O)C12C` (configuration not stated), the Potency entry in assay [1], in assay [2], in assay [3] and in assay [5] was “inactive” in each case. The activity change, negative = inhibition in assay [4] is -2.59% (inactive). The results for the max response in assay [4] (setting [9]) and in assay [4] (setting [10]) were 3.25% and 2.61%, respectively.
